Inconclusive results are not listed. A call without a number means that no potency is given here. Activity calls are given as the source filed them. Calls come from the whole dose curve; as a rule, active = well fitted activation curve with a large enough effect; inconclusive = small, poorly fitted or top-dose-only effect; inactive = no such curve, though single readings can be large or run the other way.

The experiment in a line: Validation screen for small molecules that induce genotoxicity in human embryonic kidney (HEK293T) cells expressing luciferase-tagged ELG1 (AID 493106). As to conditions: luminescence; series mostly up to 46.1 µM. From the text:
NIH Molecular Libraries Probe Production Network [MLPCN]
NIH Chemical Genomics Center [NCGC]
Assay Provider: Kyungjae Myung, NHGRI, NIH
Keywords: MLPCN, qHTS, NCGC, genotoxicity, cancer
Cancer cells divide rapidly compared to normal cells in the body. During cell division, cancer cells need to duplicate their genome by DNA replication. The failure of genome duplication leads to cancer cells' death. Therefore, inhibitors of DNA replication could specifically kill cancer cells. Based on this concept, many chemotherapeutic agents were developed and have been used to treat cancer patients. However, there are a limited number of agents available in the clinical setting, and some of those that do exist have low efficacy and severe side effects. Therefore, if we can find the compounds that effectively block DNA replication either by directly damaging DNA or by inhibiting other cellular mechanisms, the options for cancer treatment will be broadened. With this in mind, we developed a quantitative high-throughput ELG1-luciferase reporter gene assay. Since the level of human ELG1 protein is enhanced in response to genetic stresses, increases in luciferase activity can be used to identify compounds that cause genetic stress.
For genotoxicity screening, 2,000 cells in 5 uL/well were dispensed into white, solid-bottom 1536-well plates using a solenoid-based dispenser. Following transfer of 23 nL compound or DMSO vehicle by a pin tool, the plates were incubated 16 hr at 37 °C and 5% CO2. 5 ul ONE-Glo (Promega) was then added to each plate and following a 30 min incubation at room temperature, luciferase activity was quantified on a ViewLux CCD-based plate reader.
With `O=C(O)C1=CC(=C(c2ccc(O)c(C(=O)O)c2)c2ccc(O)c(C(=O)O)c2)C=CC1=O`, the Potency result was “inactive”.

As for `C[C@](Cc1ccc(O)c(O)c1)(NN)C(=O)O`, the Potency result is “inactive”. With `[N-]=[N+]=Nc1ccc(C(=O)CSC[C@H](NC(=O)CC[C@H](N)C(=O)O)C(=O)NCC(=O)O)cc1` the entry was “inactive”; with `CCCCCC(O)CCCC(=O)O` (stereo not given), “inactive”; with `O=C(O)c1cccnc1C(=O)O`, “inactive”. As to `N[C@H](C(=O)O)[C@H](Cc1ccccc1)C(=O)O`, the Potency result was “inactive”. Turning to `COc1cc(C(O)C(=O)O)ccc1O` (stereo not given), the Potency entry was “inactive”. With `COc1ccc(NC(=O)c2ccc(-c3ccc(-c4noc(C)n4)cc3C)cc2)cc1N1CCN(C)CC1` the entry was “inactive”; with `CCCc1c(OCCCOc2ccc(OCC(=O)O)cc2)ccc(C(C)=O)c1O`, “inactive”.

Consider `CCCCCCCCCCC/C=C\C(C)(C)/C=C\CCCC(=O)O`, for which the Potency entry is “inactive”. With `C=CCN1CCc2cc(O)c(O)cc2C(c2ccccc2)C1` (stereo not given) the entry was “inactive”; with `CC(C)C[C@H](NC(=O)[C@H](O)[C@H](N)Cc1ccccc1)C(=O)O`, “inactive”. For `N=C(N)c1ccc(OCCCCCOc2ccc(C(=N)N)cc2)cc1` (tested in a mixture with another compound), the Potency result is “inactive”.

As to `N[C@@H](Cc1c[nH]c2ccccc12)C(=O)O`, the Potency result is “inactive”. The same measure for `NC1(C(=O)O)CCCCC1`: “inactive”.

As to `NC[C@@H]1O[C@H](c2ccccc2)Cc2c1ccc(O)c2O`, the Potency result was “inactive”. Turning to `CC1CCN=C(N)S1` (stereo not given), the Potency entry was “inactive”. Consider `CC(C)(C)NCC(O)COc1cccc2[nH]c(=O)[nH]c12` (stereo not given), for which the Potency entry is “inactive”.

As to `COc1ccc(C(=O)NCc2cccnc2)cc1C(=O)NCc1cccnc1`, the Potency entry was “inactive”. With `CC#CCOC(=O)c1c(C)nc2sc3c(c2c1N)CCC(O)C3` (stereo not given) the entry was “inactive”; with `O=C(O)C1=CCCNC1`, “inactive”; with `O=C(O)C1CN(CCCP(=O)(O)O)CCN1` (stereo not given), “inactive”. For the compound `CC(C)NC[C@H](O)COc1ccc(CC(N)=O)cc1`, the Potency result was “inactive”. As for `CCCCC[C@H](CC(=O)NO)C(=O)N[C@H](C(=O)N1CCC[C@H]1CO)C(C)C`, the Potency result is “inactive”. For the compound `COc1ccc(CCN(C)CCc2ccc(OC)c(OC)c2)cc1OC`, the Potency result is “inactive”. The same measure for `NC(=O)c1ccccc1`: “inactive”; for `CC(=O)C(C)=O`: “inactive”; for `COc1cc2c(CCNC(C)=O)c[nH]c2cc1O`: “inactive”. With `Oc1cc2c(cc1O)C(c1ccccc1)CNCC2` (stereo not given) the entry was “inactive”; with `O=C(O)C1=CCNCC1`, “inactive”; with `O=C1NC(=O)c2cc(Nc3ccccc3)c(Nc3ccccc3)cc21`, “inactive”. Regarding `NC/C=C\C(=O)O`, the Potency entry was “inactive”.

In the case of `COC(=O)C1=C(C)NC(C)=C([N+](=O)[O-])C1c1ccccc1C(F)(F)F` (stereo not given), the Potency result is “inactive”. With `N=C(N)c1ccc(N)cc1` the entry was “inactive”; with `CC(N)(Cc1ccc(O)cc1)C(=O)O` (stereo not given), “inactive”. Take `CN(C)CCC(c1ccc(Br)cc1)c1ccccn1` (stereo not given): the Potency result was “inactive”. With `CCCCS(=N)(=O)CC[C@H](N)C(=O)O` (stereo not given in full) the entry was “inactive”. In the case of `Cc1nc(N=Nc2ccc(C(=O)O)cc2)c(COP(=O)(O)O)c(C=O)c1O`, the Potency result was “inactive”. With `O=C(O)CCC/C=C\C[C@@H]1[C@@H](/C=C/[C@H](O)C2Cc3ccccc3C2)[C@@H](F)C[C@@H]1O` the entry was “inactive”; with `O=C(O)Cc1ccc(O)c(O)c1`, “inactive”.

The values above are taken from PubChem BioAssay (NCATS).
